Assay results as given in PubChem BioAssay (NCI).
About 79,000 compounds went through this panel and 15% of them were active in at least one assay; those are over-represented in the sample as a whole. Activity calls are given as the source filed them. No stated cut-off is given here; in the data, active means growth inhibition above about 70%; inactive means the rest.

Legend:
[1] = NCI Yeast Anticancer Drug Screen. Data for the rad50 strain (AID 155);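 further: 0% = growth of vehicle-only cultures of the same strain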; details: S. cerevisiae rad50 strain growth inhibition; at 50.0 µM; stronger effect = higher value
Summary of the method: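 Vehicle-treated cultures provide the reference for the growth inhibition reported for compound-exposed, repair-deficient yeast.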

[2] = NCI Yeast Anticancer Drug Screen. Data for the mec2-1 strain (AID 157); details: S. cerevisiae mec2-1 strain, at 50.0 µM, stronger effect = higher value
Summary of the method: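 Using mec2-1 yeast: add compound, measure growth, express inhibition versus vehicle-treated cultures.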

[3] = NCI Yeast Anticancer Drug Screen. Data for the sgs1 mgt1 strain (AID 161);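 further: 0% = growth of cultures given vehicle only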; details: S. cerevisiae sgs1 mgt1 strain, at 50.0 µM, stronger effect = higher value
Summary of the method: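 Compounds are added to genetically altered yeast, and growth is compared with cultures given vehicle alone to give percent inhibition.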

[4] = NCI Yeast Anticancer Drug Screen. Data for the cln2 rad14 strain (AID 165);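 further: 0% = growth equal to vehicle treated cultures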; details: S. cerevisiae cln2 rad14 strain, at 50.0 µM, stronger effect = higher value
Summary of the method: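 Yeast strain cln2 rad14, bearing defects in cell cycle control and DNA repair, serves as the test system; values reflect growth inhibition compared with vehicle.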

[5] = NCI Yeast Anticancer Drug Screen. Data for the bub3 strain (AID 167); details: S. cerevisiae bub3 mutant strain, at 50.0 µM, stronger effect = higher value
Summary of the method: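 Mutant yeast screening strain plus compound; vehicle-treated cultures serve as the 0% inhibition reference.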

[6] = NCI Yeast Anticancer Drug Screen. Data for the mlh1 rad18 strain (AID 175); details: S. cerevisiae mlh1 rad18 strain growth inhibition; at 50.0 µM; stronger effect = higher value
Summary of the method: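 Steps: expose repair-defective yeast to compound; measure growth; express inhibition against vehicle-treated controls.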

Measured: growth inhibition

NCC(=O)Nc1ccc(Cl)cc1C(=O)c1ccc[nH]1
inactive: [1] 1.4% | [2] -16% | [3] -27.6% | [4] -42.4% | [5] -53.5% | [6] 0.85%

CC(=O)OCCn1c2ccccc2nc2cc3c(cc21)c(Cl)c(=O)c1ccccc13
inactive: [1] 29.6% | [2] 14.3% | [3] 21.1% | [4] 25.6% | [5] -1.6% | [6] 13.4%

N#Cc1c(C(=O)NN)c2c(-c3ccc4ccccc4c3)n[nH]c(=O)c2[nH]c1=O
inactive: [1] 20.4% | [2] 23.4% | [3] 30.4% | [4] 4.1% | [5] 7.1% | [6] 42.9%

O=C1c2ccccc2C(=O)N1/N=[N+](\[O-])N1Cc2ccccc2C1
inactive: [1] 18.4% | [2] 27.9% | [3] 24.1% | [4] -18.2% | [5] 7.65% | [6] 28.2%

Fc1cccc(Cl)c1/C=N\N=C1c2ccccc2-c2ccccc21
inactive: [1] -8.1% | [2] 21.9% | [3] -22.4% | [4] -20.1% | [5] -57.8% | [6] -15.8%

Cc1ccc(S(=O)(=O)C(CC(=O)O)c2ccccc2)cc1 (stereo not given)
inactive: [1] 0.35% | [2] 0.15% | [3] 6.15% | [4] 4.15% | [5] 1.7% | [6] 4.2%

Cc1cc(Br)c(NC(=S)SCc2ccc(Cl)cc2)cc1C
active: [1] 88.2% | [2] 80% | [3] 82.6% | [5] 80% | [6] 95.8%
inactive: [4] 63.5%

N#CC1C(=O)NC(=S)NC1c1ccc2c(c1)CCC2 (stereo not given)
inactive: [1] -12.9% | [2] -6.7% | [3] -22.9% | [4] -18.8% | [5] -7.15% | [6] 4.1%

O=C1c2ccccc2C(=C(c2ccccc2)c2ccccc2)c2ccccc21
inactive: [1] 29.1% | [2] -19.5% | [3] -10.3% | [4] 10.6% | [5] 5.35% | [6] -4.75%

N#CC(NCCc1ccccc1)c1ccccc1 (stereo not given)
inactive: [1] 2.45% | [2] -3.1% | [3] -32.8% | [4] -20.1% | [5] -56.7% | [6] -3.95%

CCNCC1COc2ccccc2O1 (stereo not given)
inactive: [1] -0.3% | [2] 3% | [3] -7% | [4] -15.8% | [5] -4.8% | [6] -1%

NC(C(=O)O)c1ccccc1 (stereo not given)
inactive: [1] -0.85% | [2] -23.4% | [3] -3.85% | [4] -1.9% | [5] -10.7% | [6] -19.5%

CCOC(=O)C1=C(C)NC(=O)NC1c1ccc(N(C)C)cc1 (stereo not given)
inactive: [1] 22.8% | [2] -4.05% | [3] 23.2% | [4] 21.6% | [5] 30.6% | [6] 29.1%

CC(C)=NNC=N/C(C#N)=C(\N)C#N
inactive: [1] -14.3% | [2] -0.55% | [3] -17.5% | [4] 18% | [5] -9.6% | [6] -24.7%

CC(C)OP(=O)(OC(C)C)/C(N)=N/Nc1ccc([N+](=O)[O-])cc1
inactive: [1] 25.6% | [2] -0.2% | [3] -5.6% | [4] 2.65% | [5] -3.95% | [6] -7.7%

COc1cc2c(NCCCCCCO[N+](=O)[O-])ncnc2c(OC)c1OC
inactive: [1] 26.6% | [2] -5.7% | [3] 40.8% | [4] 43.8% | [5] 39% | [6] 30.6%

Nc1nnc2c(=O)[nH]cnc2n1
inactive: [1] 2.25% | [2] -8.8% | [3] -29.2% | [4] -14.4% | [5] -12.2% | [6] -7.35%

COC1CC(OC2C(C)OC(OC3C(C)OC(OC4C(O)CC(O[C@H]5CC[C@@]6(C)C(=CC[C@]7(O)[C@@H]6C[C@@H](OC(=O)/C=C/c6ccccc6)[C@@]6(C)[C@]7(O)CC[C@@]6(O)C(C)=O)C5)OC4C)CC3OC)CC2OC)OC(C)C1O (stereo not given in full)
inactive: [1] -13.4% | [2] 7.95% | [3] -8.6% | [4] 16.2% | [5] -6.75% | [6] -53.8%

CCN1C2=NCCN2C(=O)c2ccccc21
inactive: [1] -0.8% | [2] -11.2% | [3] 15.9% | [4] 15.1% | [5] 8.25% | [6] 13.4%

CN(C)CCCNC(=O)/C=C\C(=O)O
inactive: [1] 5.8% | [2] 3.9% | [3] 0.15% | [4] -4.9% | [5] 2.6% | [6] -6.15%
